High-throughput results (PubChem)
FLuc modulator = counter-screen for miR-21 project: firefly luciferase inhibitors or activators | purified FLuc, Km substrates, luminescence inhibition | Potency, µM (doses to about 57.5 µM), without a hit: at the highest dose activity change, negative = inhibition, actives largely listed as inhibitors | 6.9% of 360,000 active;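 note: plate controls were vehicle for no effect and reference inhibitor for full effect; nearly all actives have a fitted effect of over 55% in size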
Target sequence (P08659 whole entry, looked up): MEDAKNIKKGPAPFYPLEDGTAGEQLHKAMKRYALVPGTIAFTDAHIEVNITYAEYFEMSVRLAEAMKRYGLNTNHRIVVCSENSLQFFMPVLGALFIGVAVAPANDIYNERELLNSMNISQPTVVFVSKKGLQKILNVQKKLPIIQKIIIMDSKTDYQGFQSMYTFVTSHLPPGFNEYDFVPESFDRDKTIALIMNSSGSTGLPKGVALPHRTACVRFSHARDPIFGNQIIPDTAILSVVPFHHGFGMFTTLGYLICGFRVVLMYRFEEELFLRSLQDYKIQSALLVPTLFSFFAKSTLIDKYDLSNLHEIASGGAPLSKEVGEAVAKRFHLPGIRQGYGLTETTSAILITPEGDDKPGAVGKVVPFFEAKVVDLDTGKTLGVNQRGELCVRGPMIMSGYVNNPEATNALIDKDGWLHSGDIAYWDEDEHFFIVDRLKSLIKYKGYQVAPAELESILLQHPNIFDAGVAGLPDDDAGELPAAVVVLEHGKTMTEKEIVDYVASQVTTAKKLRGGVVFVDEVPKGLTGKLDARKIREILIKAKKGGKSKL
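Purified P. pyralis luciferase (10nM final) with 10uM D-luciferin and 10uM ATP (Km levels) in 50mM Tris acetate pH 7.5, 10mM Mg acetate, 0.01% Tween-20, 0.05% BSA; qHTS 6-point titration, ~60 µM downward; luminescence read.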
Rab9 prom act = activators of Rab9 promoter | Huh7 Rab9 promoter-luciferase reporter, luminescence, 24 h | Potency, µM (highest dose often 9.22 µM), inactives show at the highest dose activation, negative = inhibition, hits mostly activators | 2.8% of 320,000 active | AID 485297; note: % of control where 0% means no effect; nearly all actives have a fitted effect of over 60% in size
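Huh7 reporter line, Rab9 promoter upstream of luciferase. Compound exposure 24 h at 37 °C in reduced-serum medium with 10% FBS. Read-out: luminescence.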
ELG1 genotox = induces genotoxicity in HEK293T cells with luciferase-tagged ELG1; 1.3% of 330,000 active; HEK293T ELG1-luciferase reporter, luminescence, 16 h; Potency, µM (highest dose often 46 µM), inactives show at the highest dose activity change, positive = activation, hits mostly activators; note: % of control where 0% means no effect; nearly all actives have a fitted effect of over 60% in size
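DMSO vehicle served as control against compound-treated ELG1-luciferase HEK293T cells; exposure lasted 16 hr at 37 °C and 5% CO2, followed by ONE-Glo luminescence detection after 30 min.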
NPC1 prom act = NPC1 promoter activation; Huh7 NPC1 promoter luciferase reporter, 24 h; Potency, µM (doses to about 9.22 µM), for the others: at the top dose activation, most hits filed as activators; 2.4% of 320,000 active; AID 485313; note: % of control where 0% means no effect; nearly all actives have a fitted effect of over 60% in size
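Huh7 reporter cells (NPC1 promoter driving luciferase) are dosed with compound for 24 h at 37 °C, 5% CO2; luciferase detection reagent is then added and luminescence measured after 10 min at ambient temperature.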
SMN2 splice enh = increases expression of the SMN2 splice variant | HEK293 SMN2-luciferase splicing reporter, luminescence, 30-36 h | Potency, µM (series often up to 46.1 µM), for the others: top-dose activity change, positive = activation, hits mostly activators | 2.8% of 210,000 active | AID 1458; note: % of control where 0% means no effect; nearly all actives have a fitted effect of over 55% in size
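HEK293 cells carry an SMN2 minigene-luciferase reporter in which exon 7 inclusion puts luciferase in frame. Cells were seeded at 2000 cells/well, attached for 10-12 hours, then exposed to compounds for 30-36 hours at 37C before ONE-Glo luminescence.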
ELG1 DNA repair = blocks ELG1-dependent DNA repair in HEK293T cells | HEK293T ELG1-luciferase reporter, luminescence, 16 h; DNA damage induced by 5-fluorouridine | 2.3% of 330,000 active | Potency, µM (series often up to 46.1 µM), for the others: at the top dose activity change, negative = inhibition, most hits filed as inhibitors; note: % is set by controls: 0 for no effect and ±100 for the full control effect; nearly all actives have a fitted effect of over 55% in size
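Cells (2,000 per well) received 5-fluorouridine plus test compound or DMSO and were incubated 16 hr at 37 °C, 5% CO2. Luciferase activity was read by luminescence 30 min after ONE-Glo addition; signal suppression marked inhibition of damage-induced ELG1 function.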
* hit, by the source's call; u = inconclusive; x = not tested or not shown; [ ] = remark or other dose. This is a sample that favours compounds with a hit; in the whole collection about 9.4% have one here. Calls come from the whole dose curve; as a rule, active = well fitted curve in the direction sought with a large enough effect; inconclusive = small, poorly fitted or top-dose-only effect, or another doubt; inactive = no such curve, though single readings can be large; an effect the other way counts as inactive or inconclusive. Potency is the fitted concentration of half-maximal effect.

SMILES	FLuc modulator	Rab9 prom act	ELG1 genotox	NPC1 prom act	SMN2 splice enh	ELG1 DNA repair
COc1ccc(CNc2oc(/C=C/c3cccc(OC)c3)nc2C#N)cc1	-7%	x	x	x	-25%	x
COc1ccc(-c2c(C)c3ccc(O)c(CN4CCCCC4)c3oc2=O)cc1OC	3%	x	x	x	x	x
CN(C)/C=C1\C(=O)N(c2ccc(Cl)cc2)CS1(=O)=O	17µM*	u	u	3.2µM*	29%	u
Cc1cccc(CN2C(=O)N/C(=C/c3cc(C)n(-c4ccccn4)c3C)C2=O)c1	u	16%	0%	21%	6%	u
O=C(N/N=C/c1ccc[nH]1)c1cccnc1	-6%	9%	1%	-3%	-6%	8%
O=C(CSc1nc2ccccc2nc1SCC(=O)N1CCOCC1)N1CCOCC1	-2%	-2%	-7%	-1%	1%	3%
CCOc1ccc(CCNC(=O)CCCc2cc(-c3ccc(OCC)cc3)on2)cc1	-8%	x	x	x	0%	x
CCn1c(SCC(=O)c2ccc(Cl)cc2)nnc1-c1cccs1	24µM*	16%	5%	0%	-7%	6%
COc1cc(OC)c(C(=O)Nc2cccc3ccccc23)cc1OC	19µM*	1%	0%	10%	x	u
Cc1cc(N2CCN(C)CC2)nc2ccc(NC(=O)c3ccc4c(c3)OCO4)cc12	13µM*	u	20%	28%	x	u
Cc1c(/C=N\NC(=O)c2csc3ccccc23)cnn1C	u	15%	8%	2%	-2%	9%
O=C(Nc1nccs1)c1ccc(-c2cccc([N+](=O)[O-])c2)o1	u	u	27%	u	3%	u
Cc1c(NCc2cc(Cl)cc(Cl)c2O)c(=O)n(-c2ccccc2)n1C	0%	2%	-5%	0%	-15%	-19%
COc1ccc(-c2ccc(SCC(=O)NC3CCCCC3)nn2)cc1OC	5.4µM*	u	9%	27%	x	u
O=C(CSCSCC(=O)Nc1ccc2c(c1)OCO2)Nc1ccc2c(c1)OCO2	17µM*	-4%	-2%	-1%	-7%	-18%
COc1ccccc1Oc1ncnc2c1cnn2-c1ccccc1	12µM*	4µM*	u	u	13µM*	u
O=C(Nc1ccccc1)c1ccc(F)c(S(=O)(=O)N2CCOCC2)c1	-1%	4%	-9%	0%	-20%	15µM*
COc1ccc(N=C2SC(CC(=O)Nc3ccccc3F)C(=O)N2Cc2ccco2)cc1 (stereo unspecified)	-2%	-3%	-3%	-2%	-11%	23µM*
CCN(CC)CC(C)CNC(=O)c1cc(-c2ccc(Br)s2)nc2ccccc12 (stereo unspecified)	0%	x	x	x	-5%	x
COc1ccccc1CN=C1Nc2ccccc2CS1	24µM*	u	13%	u	u	u
Cc1nn(Cc2c(Cl)cccc2Cl)c(Cl)c1/C=N/NC(=O)c1cccnc1	9.5µM*	u	10%	13%	14%	u
Cc1ccc(N=Cc2sc(O)c3ccccc23)c(C)c1	u	1µM*	11%	u	11µM*	u
Oc1c(Cl)cc(Cl)cc1C=Nc1ccc(N2CCOCC2)cc1	u	2%	3%	2%	x	-9%
Cc1ccsc1C(=O)Nc1ccc2c(c1)OCCO2	1.9µM*	0.63µM*	2.1µM*	1.3µM*	2.2µM*	u
Cc1ccc(C(=O)Nc2ccccc2C(=O)NC(C(=O)O)C(C)C)cc1 (stereo unspecified)	11µM*	u	u	u	13µM*	u
SMILES	FLuc modulator	Rab9 prom act	ELG1 genotox	NPC1 prom act	SMN2 splice enh	ELG1 DNA repair
COc1ccc(CNC(=O)c2cc(-c3ccc(Cl)cc3)n[nH]2)cc1	-1%	x	x	x	x	x
O=C1NC(=O)/C(=C/c2ccc3c(c2)OC(F)(F)O3)S1	x	u	x	8.2µM*	x	x
C=C[C@H]1CCC=C2C(=O)CCC[C@@H]21	x	x	x	x	2%	x
C=CCCC(=O)Nc1nc(C)c(-c2csc(Nc3cccc(OC)c3)n2)s1	u	-10%	1%	-3%	-29%	15µM*
COc1cccc(C(=O)Nc2ccccc2N2CCOCC2)c1	-7%	-1%	-4%	-1%	u	-10%
C=CCn1c(=O)c2c3c(sc2n2c(Nc4ccc(C(=O)OCC)cc4)nnc12)CCCC3	9%	0%	2%	-3%	-5%	-17%
Cc1ccc(O)c(C(=O)CC(=O)c2cccc(F)c2)c1	-7%[2.3 µM]	u	7%	u	35µM*	u
Cc1cccc2cc(CN(CC3CCCO3)C(=S)Nc3ccccc3)c(=O)[nH]c12 (stereo unspecified)	3%	-3%	-8%	1%	9%[1.84 µM]	16µM*
COc1ccc2[nH]c3c(=O)n(Cc4ccc(C(=O)N5CCCCCC5)cc4)c(=S)[nH]c3c2c1	-11%	13%	0%	-3%	-15%	u
